One may read the inhibition as the relative decrease from the control value, in per cent.

What all share (format): functional
For assay [1], the target named is Solute carrier family 2, facilitated glucose transporter member 1 (Homo sapiens) (UniProt P11166). The assay can be described thus: ST_JUDE_LEISH: Cytotoxicity at 2uM final concentration against transgenic Leishmania Mexicana promastigotes LmGLUT1 that are glucose transport deficient and complemented with the human glucose transporter GLUT1. Activity is measured by DNA content using SYBR green in vitro.
Sequence of Solute carrier family 2, facilitated glucose transporter member 1 (Homo sapiens) (P11166 whole entry): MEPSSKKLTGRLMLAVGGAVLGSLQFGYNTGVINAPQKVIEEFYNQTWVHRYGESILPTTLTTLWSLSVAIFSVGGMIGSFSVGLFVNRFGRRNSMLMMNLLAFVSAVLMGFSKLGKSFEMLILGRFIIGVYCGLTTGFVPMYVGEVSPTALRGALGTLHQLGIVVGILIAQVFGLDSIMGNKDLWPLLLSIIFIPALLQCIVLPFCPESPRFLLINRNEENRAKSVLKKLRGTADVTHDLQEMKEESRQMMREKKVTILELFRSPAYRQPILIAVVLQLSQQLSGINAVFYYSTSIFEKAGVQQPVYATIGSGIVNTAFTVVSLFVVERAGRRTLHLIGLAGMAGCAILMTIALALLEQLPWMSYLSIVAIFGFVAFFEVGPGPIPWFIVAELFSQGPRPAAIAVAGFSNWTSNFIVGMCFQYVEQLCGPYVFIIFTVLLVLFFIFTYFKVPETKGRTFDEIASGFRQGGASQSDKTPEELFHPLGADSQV

Assay [2] addresses Hexose transporter 1 (Plasmodium falciparum) (UniProt O97467). In words: ST_JUDE_LEISH: Cytotoxicity at 2uM final concentration against transgenic Leishmania Mexicana promastigotes LmPfHT that are glucose transport deficient and complemented with the Plasmodium falciparum hexose transporter. Activity is measured by DNA content using SYBR green in vitro.
In assay [3] the target is Glucose transporter (Leishmania mexicana) (UniProt O61059). The assay can be described thus: ST_JUDE_LEISH: Cytotoxicity at 2uM final concentration against transgenic Leishmania Mexicana promastigotes LmGT2 that are glucose transport deficient and complemented with the L. Mexicana glucose transporter 2. Activity is measured by DNA content using SYBR green in vitro.

`Cc1ccc2c(c1C)NC(=O)C21NN=C(c2ccccc2)S1` (stereo not given): the inhibition in assay [1] is -1.86%; in assay [2], -1.15%; in assay [3], -2.33%.

Consider `Fc1ccc2[nH]c(-c3ccc(-c4ccc(CN5CCCCC5)cc4)s3)nc2c1`, for which the inhibition was 5.07% in assay [1], 4.14% in assay [2] and 1.79% in assay [3].

As to `O=S(=O)(c1ccccc1Cl)N1CCCCC(c2ccc(C(F)(F)F)cc2)=N1`, the values for the inhibition in assay [1], in assay [2] and in assay [3] were 1.24%, 2.48% and -2.05%, respectively.

Regarding `CCn1ncc2c(N3CCCC3=O)cc(C(=O)N[C@@H](Cc3ccccc3)[C@H](O)CNC(C)(C)c3cccc(OC)c3)cc21`, the inhibition in assay [1] was 2.35%; in assay [2] it was -0.95%; in assay [3], 0.04%.

As to `CC[C@H](N/C(=N\c1ccc(-c2ccccc2)cc1)Nc1ccc(C#N)cc1O)c1ccccc1`, the inhibition in assay [1] was 4.55%; in assay [2] it was 3.4%; in assay [3] it was 2.55%.

With `FC(F)(F)c1ccc2[nH]c(-c3ccc(-c4ccc(CN5CCN(c6cnccn6)CC5)cc4)cc3)nc2c1`, the inhibition in assay [1] came to 12.9%; in assay [2] it was 10.6%; in assay [3], 7.09%.

In the case of `COc1ccc(-c2ccc(NC(=O)c3ccc(C#N)cc3)cc2)cc1CN1CCCN(C)CC1`, the inhibition in assay [1] was 3.03%; in assay [2], 3.17%; in assay [3], -0.21%.

Turning to `CC(C)(C)CN1C(=O)C(c2ccccc2)(c2ccccc2)N=C1N`, the inhibition in assay [1] came out at 2.88%; in assay [2], 2.58%; in assay [3], 1.88%.

For the compound `CC(C)(C)C1CC(=O)CC2C(=O)N(C3CCCCC3)C(=O)C21` (stereo not given), the inhibition in assay [1] came to 4.51%; in assay [2], 2.76%; in assay [3], 3.68%.

As for `CC(=O)c1ccc(NC(=O)CSc2nc(-c3ccccc3Cl)ns2)cc1`, the figures for the inhibition in assay [1], in assay [2] and in assay [3] were 2.79%, 10.3% and 9.72%, respectively.

In the case of `Cc1cccc(/C=C/C(=O)NC2CCC(N3CCC(c4ccccc4C)CC3)CC2)c1` (stereo not given), the inhibition in assay [1] is -2.65%; in assay [2] it was -2.79%; in assay [3], -0.99%.

In the case of `CS(=O)(=O)N1CC2(CCN(CCC(NC(=O)NCc3ccccc3Cl)c3ccc(Cl)c(Cl)c3)CC2)c2ccccc21` (stereo not given), the inhibition in assay [1] came to 1.26%; in assay [2], 1.46%; in assay [3], 1.78%.

Take `CCOC(=O)c1ccc(NC(=O)N(Cc2ccc(-c3cccc(CN4CCNCC4)c3)cc2)C2CCN(Cc3ccccc3)CC2)cc1`: the inhibition in assay [1] stood at 2.49%; in assay [2] it was 1.96%; in assay [3] it was 7.56%.

Consider `O=C(NC1CCN(c2ccnc3cc(Cl)ccc23)C1)c1ccccc1F` (stereo not given), for which the inhibition in assay [1] was 1.93%; in assay [2], 2.22%; in assay [3], 2.72%.

For `COc1ccc2nccc([C@@H](O)CN3CCC(NC(=O)C(c4cc5ccccc5o4)N4CCN(c5ccccc5)CC4)CC3)c2c1` (stereo not given in full), the inhibition in assay [1] is 5.51%; in assay [2], 2.83%; in assay [3] it was 2.54%.

`O=C(Nc1ccc(Cl)cc1)Nc1cccc(-c2cccc(-c3nc4ccccc4[nH]3)c2)c1`: the inhibition is 1.17% in assay [1], 0.33% in assay [2] and -0.65% in assay [3].

For `CN1CCCc2ccc(NC(=O)c3ccc(-c4cc(C(F)(F)F)nn4C)s3)cc2C1`, the inhibition in assay [1] is 2.28%; in assay [2], 1.85%; in assay [3], -2.38%.

As for `CC(=O)Nc1ccc(NC(=O)c2cc(-c3cc(Cl)ccc3O)n[nH]2)cc1`, the inhibition in assay [1] is -0.41%; in assay [2], -0.51%; in assay [3], 2.29%.

On to `COc1ccc2[nH]c(C)cc(=NN=Cc3ccc(F)cc3)c2c1`, for which the inhibition was determined as 4.47% in assay [1], 5.21% in assay [2] and 1.88% in assay [3].

For `CN(C)CCOc1ccc(N2CCN(CCCCNC(=O)c3ccc(/C=C/c4cc(Cl)cc(Cl)c4)cc3)CC2)cc1`, the values for the inhibition in assay [1], in assay [2] and in assay [3] were -0.63%, 0.08% and -0.38%, respectively.

As for `COc1ccc(-c2ccc(NC(=O)c3ccc(Cl)cc3)cc2)cc1CN1CCNCC1`, the inhibition is 1.97% in assay [1], 2.41% in assay [2] and 2% in assay [3].

Regarding `CN1CCC(NCCS(=O)(=O)c2cccc(Nc3ccc(-c4cccc(F)c4)cn3)c2)CC1`, the figures for the inhibition in assay [1], in assay [2] and in assay [3] were 0.4%, 0.91% and -0.71%, respectively.

Consider `Cc1cccc2nc(-c3cccc(-c4ccc(CNCCCN5CCCC5=O)cc4)c3)[nH]c12`, for which the inhibition in assay [1] was 9.26%; in assay [2], 6.82%; in assay [3], 6.5%.

Take `CC(C)(C)c1cc(C(=O)N2CCN(c3ncnc4ccsc34)CC2)n(Cc2ccccc2)n1`: the inhibition in assay [1] worked out at 4.27%; in assay [2] it was 4.01%; in assay [3], 2.2%.

As to `O=C(/C=C/c1ccccc1F)NC1CCC(CCN2CCc3ccc(-c4cccnc4)cc3CC2)CC1` (stereo not given), the figures for the inhibition in assay [1], in assay [2] and in assay [3] were 15.8%, 15.8% and 20.1%, respectively.

Regarding `COc1ccc(Cl)cc1N1CCN(CCCNC(=O)c2ccc(-c3nc4cc(Cl)c(F)cc4[nH]3)s2)CC1`, the inhibition in assay [1] worked out at 6.45%; in assay [2] it was 5.41%; in assay [3], 2.06%.

Turning to `CC(C)(C)C1CCc2onc(C(=O)Nc3cc(Cl)ccc3O)c2C1` (stereo not given), the results for the inhibition in assay [1], in assay [2] and in assay [3] were 7.15%, 5.86% and 4.8%, respectively.

For `CCNc1cc(C(=O)N[C@@H](Cc2ccccc2)[C@H](O)CN[C@@H](C)c2ccccc2)cc(N2CCCC2=O)c1`, the inhibition in assay [1] was found to be 1.35%; in assay [2] it was 0.55%; in assay [3] it was 1.24%.

Regarding `O=c1[nH]ccc2nc(N[C@@H]3CCNC3)nc(Nc3cccc(S(=O)(=O)N4CCOCC4)c3)c12`, the inhibition in assay [1] turned out to be 2.94%; in assay [2], 3.93%; in assay [3] it was 0.85%.

As for `O=C(Nc1cccc(-c2nc3ccccc3[nH]2)c1)c1cccc(NC(=O)c2ccco2)c1`, the inhibition is 2.33% in assay [1], 2.09% in assay [2] and 0.63% in assay [3].

For the compound `CN(c1ccc(NC(=O)Nc2cc(C(F)(F)F)ccc2F)cc1)c1ccnc(NCCN2CCOCC2)n1`, the inhibition worked out at 7.88% in assay [1], 18.5% in assay [2] and 0.14% in assay [3].

As to `COc1ccc(NC(=O)[C@H](Cc2ccccc2)Nc2cc(C)nc(NCCc3ccccc3)n2)cc1`, the inhibition in assay [1] amounted to 5.74%; in assay [2], 6.29%; in assay [3], 5.16%.

For `c1cc(CN2CCc3ccccc3CC2)cc(-c2c[nH]c3nc(NC4CCCC4)ncc23)c1`, the inhibition in assay [1] is -0.02%; in assay [2] it was -0.68%; in assay [3] it was 0.91%.

Regarding `NC1CCN(Cc2ccc(-c3ccc(-c4nc5cc(F)ccc5[nH]4)cc3)cc2)C1` (stereo not given), the inhibition in assay [1] was 6.38%; in assay [2] it was 4.78%; in assay [3], -0.01%.

Consider `O=C(Cn1c(=O)cnc2ccccc21)Nc1cccc(C(=O)Nc2cccc(C(F)(F)F)c2)c1`, for which the inhibition in assay [1] was 1.09%; in assay [2], 3.37%; in assay [3], 1.93%.

For the origin of these results see ChEMBL document CHEMBL3433997, “St. Jude Leishmania screening dataset” (2016).
